Source: PubChem BioAssay (NCI)
This is part of a sample that, as a whole, favours compounds with a hit. Of some 83,000 tested, about 20% had one in any assay.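 Treatment: one concentration, 48 hours, 96-well format. Scoring: percent growth, with anything below 10 considered active.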 The source made the active and inactive calls.

Tests used:
Experiment in all cases: NCI-60 one-dose screen, 48 h (100 = growth as untreated, 0 = no growth, -100 = all killed)
Conditions in all cases: 10 µM unless noted
[1] = system: DU-145 prostate
[2] = system: MALME-3M melanoma
[3] = system: MDA-MB-231 breast
[4] = system: SF-268 CNS
[5] = system: SF-295 CNS
[6] = system: SF-539 CNS
[7] = system: UACC-257 melanoma
[8] = system: M14 melanoma
[9] = system: HCT-15 colon
[10] = system: HT29 colon
[11] = system: SNB-75 CNS
[12] = system: SNB-19 CNS
[13] = system: U251 CNS
[14] = system: PC-3 prostate
[15] = system: SK-MEL-5 melanoma
[16] = system: UACC-62 melanoma
[17] = system: LOX IMVI melanoma
[18] = system: SK-MEL-28 melanoma
[19] = system: K-562 leukemia

Measured: growth

CCN(CCNc1cc(OC)cc2cccnc12)CCc1ccccc1
inactive: [1] 101% | [2] 108% | [3] 70.7% | [4] 84% | [5] 83.5% | [6] 97.6% | [7] 77.8% | [8] 93.4% | [9] 73.1% | [10] 70% | [11] 83.7% | [12] 98.1% | [13] 101% | [14] 87.5% | [15] 95.3% | [16] 99.8% | [17] 86.5% | [18] 102%

O=C1CCCCCCCCC(O)C(O)CCCC(c2cccs2)O1 (stereo not drawn)
inactive: [1] 117% | [19] 96% | [2] 107% | [3] 84.8% | [4] 95.9% | [5] 93.7% | [6] 106% | [7] 60.9% | [10] 114% | [11] 102% | [12] 87.1% | [13] 98.3% | [14] 88.2% | [15] 91% | [16] 81.8% | [17] 96.5% | [18] 123%

O=C(O)c1cn(C2CC2)c2cc(N3CCN(C(=O)C[n+]4cccc5ccccc54)CC3)c(F)cc2c1=O
active: [2] -41.7%
inactive: [1] 91.7% | [3] 99.8% | [4] 68.2% | [5] 107% | [6] 69.1% | [7] 82.3% | [8] 64.8% | [9] 55% | [10] 78.7% | [11] 75.1% | [12] 83.8% | [13] 64.4% | [14] 77.1% | [15] 94.6% | [16] 42.7% | [17] 20.7% | [18] 56.8%

O=C(O)c1ccc[n+](CC(=O)N2CCN(c3cc4c(cc3F)c(=O)c(C(=O)O)cn4C3CC3)CC2)c1
active: [2] -34%
inactive: [1] 96.1% | [3] 98.3% | [4] 70.1% | [5] 116% | [6] 69.1% | [7] 80.1% | [8] 64.6% | [9] 73.4% | [10] 92.9% | [11] 79.4% | [12] 87.1% | [13] 74.7% | [14] 87.3% | [15] 91.7% | [16] 48.9% | [17] 30.2% | [18] 60.4%

COc1ccc(/C=C/c2n[nH]c3ccc(N4CCOC4=O)cc23)cc1
active: [6] -1.43% | [10] -18.6% | [11] -11.1% | [17] 1.88%
inactive: [1] 14.7% | [2] 59.9% | [3] 14.6% | [4] 13% | [5] 32.8% | [7] 38.4% | [8] 26.9% | [9] 10.1% | [12] 18.2% | [13] 15.9% | [14] 18.5% | [15] 11.7% | [16] 16.5% | [18] 33.5%

CN1CCN(C(=O)[C@]2(C)CC[C@]3(C)CC[C@]4(C)C(=CC(=O)[C@@H]5[C@@]6(C)CCC(=O)NC(C)(C)[C@@H]6CC[C@]54C)[C@@H]3C2)CC1
inactive: [1] 97.6% | [2] 95.9% | [3] 107% | [4] 94.3% | [5] 98.3% | [6] 92% | [7] 103% | [8] 105% | [9] 94.6% | [10] 86.9% | [11] 73.7% | [12] 97.8% | [13] 86.7% | [14] 88.8% | [15] 88.8% | [16] 97.3% | [17] 84.6% | [18] 101%

C#Cc1cccc(NC(=O)Nc2ccc(NC(=O)CCl)cc2)c1
active: [19] 3.37% [8.25 µM] | [2] -80.5% [8.25 µM] | [3] -72.6% [8.25 µM] | [4] -82.9% [8.25 µM] | [6] -99.6% [8.25 µM] | [9] -63.1% [8.25 µM] | [10] -69.5% [8.25 µM] | [11] -27.9% [8.25 µM] | [13] -72% [8.25 µM] | [14] 8.79% [8.25 µM] | [15] -73.9% [8.25 µM] | [16] -44.3% [8.25 µM] | [17] -74.9% [8.25 µM]
inactive: [1] 22.3% [8.25 µM] | [5] 79.5% [8.25 µM] | [7] 35.1% [8.25 µM] | [12] 32.4% [8.25 µM] | [18] 67.6% [8.25 µM]

COc1ccc(-c2nc(SC)nc(N3CCOCC3)c2C#N)cc1
inactive: [1] 106% | [19] 97.5% | [2] 102% | [3] 92.2% | [4] 92.4% | [5] 98.8% | [6] 86.5% | [7] 112% | [10] 92.3% | [11] 60.5% | [12] 96.7% | [13] 91.1% | [14] 81.1% | [15] 98.4% | [16] 83.5% | [17] 96.1% | [18] 106%

COc1ccc(/C=C/C(=O)c2ccc(Nc3ncnc4ccccc34)cc2)cc1OC
inactive: [1] 83.1% | [2] 101% | [3] 72.1% | [4] 68.1% | [5] 79.6% | [6] 98.1% | [7] 98.6% | [8] 64.7% | [9] 75.9% | [10] 13.9% | [11] 92.2% | [12] 79.1% | [14] 65.4% | [15] 91.9% | [17] 44.2% | [18] 98.1%
